This is part of a sample that, as a whole, favours compounds with a hit. Of some 83,000 tested, about 20% had one in any assay.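 Plates (96-well) were seeded with cells, treated with compound at one concentration, and incubated for 48 hours before percent growth was determined.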 Unmarked numbers belong to inactive results. Activity calls are given as the source filed them. How the source made its calls: active means growth percent below 10; inactive means the rest.

Holding throughout (experiment): NCI-60 one-dose screen, 48 h (100 = growth as untreated, 0 = no growth, -100 = all killed)
Holding throughout (conditions): 10 µM unless noted

Experiment [1] has as its system NCI-H23 lung.
Experiment [2] has as its system NCI-H226 lung.
Experiment [3] deals with NCI-H322M lung.
Experiment [4] concerns HOP-62 NSCLC.
Experiment [5] has as its system NCI-H460 lung.
For experiment [6], the system named is HOP-92 NSCLC.
For experiment [7], the system named is NCI-H522 lung.
Experiment [8] has as its system A549/ATCC NSCLC.
Experiment [9] has as its system 786-0 renal.
Experiment [10] deals with COLO 205 colon.
Experiment [11] deals with DU-145 prostate.
Experiment [12] has as its system K-562 leukemia.
In experiment [13] the test system is MALME-3M melanoma.
For experiment [14], the system named is MDA-MB-231 breast.
The test system of experiment [15] is RXF 393 renal.
Experiment [16] deals with SF-268 CNS.
Experiment [17] has as its system SF-295 CNS.
The test system of experiment [18] is SF-539 CNS.
Experiment [19] deals with UACC-257 melanoma.
The subject of experiment [20] is M14 melanoma.

On to `CN1CCN(CC#CCNC(=O)[C@]23CCC(C)(C)C[C@H]2C2=CC[C@@H]4[C@@]5(C)Cc6c([nH]c7ccccc67)C(C)(C)[C@@H]5CC[C@@]4(C)[C@]2(C)CC3)CC1`, for which the growth in experiment [1] is 95.8%; in experiment [2], 93.9%; in experiment [3] it was 88.7%; in experiment [4], 91.9%; in experiment [5], -25.3% (active); in [6], 52.7%. The growth is 67% in experiment [7]; 52.8% in [8]; 64.5% in [9]; 51.2% in experiment [10]; 61.9% in experiment [11]; 1.31% (active) in experiment [12]. Further, the growth in experiment [13] is 26.6%; in experiment [14] it was 74.1%; in [15], 66.5%; in [16], 70%; in [17] it was 108%; in experiment [18] it was 82.6%. Also, the growth was 82.2% in experiment [19] and 51.5% in experiment [20].
With `O=C(CCN1CCCC1)Nc1ccc2c(NCc3ccc(F)cc3)c3ccccc3nc2c1`, the growth is -39.8% (active) in experiment [1]; 4% (active) in experiment [2]; -4.47% (active) in experiment [3]; -1.6% (active) in experiment [4]; -63.4% (active) in [5]; -8.01% (active) in [6]. Moreover, the growth in [7] was -50.1% (active); in experiment [8] it was -37.6% (active); in experiment [9] it was 6.33% (active); in experiment [10], -62.5% (active); in experiment [11], -38.4% (active); in experiment [12], 0.876% (active). The growth in [13] was -90.4% (active); in experiment [14], -17.1% (active); in experiment [15], -15.8% (active); in [16] it was -3.64% (active); in [17], 22.8%; in experiment [18], 3.09% (active). The values for the growth in experiment [19] and in [20] were -3.51% (active) and -25% (active), respectively.
Consider `COc1cc(C(=O)c2cnc(-c3ccc4cc[nH]c4c3)[nH]2)cc(OC)c1OC`, for which the growth is 22.9% in experiment [1]; 26.2% in experiment [2]; 36.3% in [3]; 12.7% in experiment [4]; -9.07% (active) in experiment [5]; -2.58% (active) in experiment [6]. Further, the growth is -17.4% (active) in experiment [7]; 8.91% (active) in [8]; -8.83% (active) in experiment [9]; -55.3% (active) in [10]; -1.47% (active) in experiment [11]; 8.98% (active) in experiment [12]. Also, the growth is 48.9% in experiment [13]; -48% (active) in experiment [14]; 34.4% in experiment [15]; 10% in experiment [16]; 5.4% (active) in experiment [17]; -5.7% (active) in experiment [18]. In [19], the growth was 62.3%.
As for `COc1cc2oc(-c3cccc(C(=O)Nc4ccc(Cl)cc4)c3)cc(=O)c2c(OC)c1OC`, the growth in experiment [1] is 44.3%; in experiment [2] it was 36.5%; in experiment [3] it was 37%; in experiment [4], 12.8%; in [5], 20.1%; in experiment [6], -2.18% (active). In addition, the growth is 25.2% in [7]; 23.6% in [8]; 12% in experiment [9]; 18% in [10]; 42.4% in [11]; 16% in experiment [12]. Further, the growth was 14.2% in [13]; -3.1% (active) in [14]; -29% (active) in [15]; 48.3% in [16]; -41.6% (active) in experiment [17]; 35.2% in experiment [18]. Further, the growth in [19] is -7.18% (active).
Consider `O=C(Nc1nc(-c2ccc(Br)cc2)cs1)c1cc(-c2ccc(Br)cc2)nc2ccc(Cl)cc12`, for which the growth was 69.7% in [1]; 76.3% in experiment [2]; 89.9% in experiment [3]; 80.1% in [4]; 88.3% in experiment [5]; 71.7% in experiment [6]. For the same molecule, the growth in [7] was 76.9%; in [8], 84.8%; in [9], 94.3%; in experiment [10] it was 84.5%; in [11], 92.6%; in [12] it was 56.6%. Further, the growth is 105% in experiment [13]; 74.1% in [14]; 100% in experiment [15]; 85% in experiment [16]; 97.8% in experiment [17]; 99.1% in [18]. Besides, the growth in [19] is 101%.
For the molecule `Cc1cc2cc3cc(C)c(N)cc3[n+](C)c2cc1N`, the growth in experiment [1] was 0.672% (active); in [2], 30.9%; in experiment [3], 28.4%; in [4], 19.3%; in experiment [5], -14.5% (active); in experiment [6], -11.9% (active). Further, the growth was -4.5% (active) in experiment [7]; 3.82% (active) in [8]; 14.7% in experiment [9]; -46.5% (active) in experiment [10]; 19.1% in experiment [11]; 9.81% (active) in experiment [12]. In addition, the growth was 1.11% (active) in experiment [13]; 20.2% in experiment [14]; 26.3% in [15]; 14.2% in experiment [16]; -4.54% (active) in [17]; 17.3% in [18]. For the same molecule, the growth in [19] is 5.88% (active).
As to `c1ccc(-c2nn(-c3ccccc3)[n+](-c3ccccc3-c3ccccc3)n2)cc1`, the growth is 5.14% (active) in experiment [1]; 28.1% in experiment [2]; 40.6% in experiment [3]; 32.6% in experiment [4]; 5.11% (active) in experiment [5]; -24.4% (active) in [6]. Further, the growth is -7.02% (active) in experiment [7]; 17.3% in [8]; 30.8% in experiment [9]; -34.5% (active) in experiment [10]; 22.8% in [11]; 5.29% (active) in experiment [12]. Besides, the growth was -31.7% (active) in experiment [13]; 35.5% in experiment [14]; 10.1% in [15]; 22% in [16]; 3.4% (active) in [17]; 22.9% in [18]. Besides, the growth in experiment [19] was 9.82% (active); in experiment [20], 23.2%.
For `FCc1nc2nc(Cl)c(Cl)nc2[nH]1`, the growth in [1] is 99.3%; in [2] it was 104%; in experiment [3], 113%; in experiment [4], 94.8%; in [5] it was 108%; in experiment [6], 81.2%. In addition, the growth in experiment [7] is 95.9%; in experiment [8] it was 98.9%; in experiment [9], 103%; in [10], 109%; in experiment [11], 104%; in experiment [12], 93%. For the same molecule, the growth was 97.3% in [13]; 128% in experiment [14]; 105% in experiment [15]; 94.9% in experiment [16]; 93.7% in experiment [17]; 100% in experiment [18]. The growth in [19] is 99.2%.

The values are drawn from PubChem BioAssay (NCI).
